{"source": "PubChem BioAssay (NCATS)", "note": "Results filed as inconclusive are left out. Calls of active or inactive are those of the source. Calls follow the shape of the dose curve; as a rule, active = well fitted inhibition curve with a large enough effect; inconclusive = small, poorly fitted or top-dose-only effect; inactive = flat fitted curve, though single readings scatter.", "data": [{"molecular_target": "Aldehyde dehydrogenase, mitochondrial (Homo sapiens) (UniProt P05091)", "assay": "qHTS for Inhibitors of the Aldehyde Dehydrogenase Family (ALDH2) Primary screen (AID 2061308);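 also: plate controls were vehicle for no effect and reference inhibitor for full effect; nearly all actives have a fitted effect of over 55% in size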", "settings": "ALDH2 enzyme inhibition qHTS, 1536-well; series mostly up to 56 µM; activity change, negative = inhibition: at the top concentration", "values": [{"smiles": "CC[C@H](/C=C/[C@@H](C)[C@H]1CC[C@H]2[C@@H]3CC=C4C[C@@H](O)CC[C@]4(C)[C@H]3CC[C@]12C)C(C)C", "activity change, negative = inhibition": "-2.53% [at 5.59 µM] (inactive)"}, {"smiles": "O=C1Cc2c([nH]c3ccc(Br)cc23)-c2ncccc2N1", "activity change, negative = inhibition": "-1.67% (inactive)"}, {"smiles": "CN(C)Cc1ccc(-c2cnn3c(-c4cccc(NC(=O)c5cccc(C(F)(F)F)c5)c4)ccnc23)cc1", "activity change, negative = inhibition": "5.67% (inactive)"}, {"smiles": "C=CS(=O)(=O)NC1CCN(C(=O)CNc2cc(I)c(Cl)cc2OC)CC1", "activity change, negative = inhibition": "10.7% (inactive)"}, {"smiles": "O=C(c1ccccc1)c1ccc2nc(NC(=O)c3csc(C4CCN(c5ncnc6ccsc56)CC4)n3)[nH]c2c1", "activity change, negative = inhibition": "1.4% (inactive)"}, {"smiles": "CN(C)C(CCOc1cccc2ccccc12)c1ccccc1", "note": "(stereo not given)", "activity change, negative = inhibition": "3.67% (inactive)"}, {"smiles": "CC(C)[C@@](C)(O)[C@@H]1CN(c2nc(-c3[nH]nc4ncccc34)c(F)cc2Cl)CCN1", "activity change, negative = inhibition": "6.34% (inactive)"}, {"smiles": "CC(C)n1cnc2c(Nc3cccc(Cl)c3)nc(NCCO)nc21", "activity change, negative = inhibition": "9.34% (inactive)"}, {"smiles": "CCC(C)CNCC(=O)N1CCc2sccc2C1COc1cccc(C)c1", "note": "(stereo not given)", "activity change, negative = inhibition": "-2.61% (inactive)"}, {"smiles": "CN(C)c1nc(NC2CCC(NC(=O)c3ccc(F)c(F)c3)CC2)nc2ccccc12", "note": "(stereo not given)", "activity change, negative = inhibition": "11.2% (inactive)"}, {"smiles": "CN(c1ccccc1CNc1nc(Nc2ccc3c(c2)CC(=O)N3)ncc1C(F)(F)F)S(C)(=O)=O", "activity change, negative = inhibition": "7.92% (inactive)"}, {"smiles": "CC(C)C1CCC(C(=O)N[C@@H](Cc2ccccc2)C(=O)O)CC1", "note": "(stereo not given in full)", "activity change, negative = inhibition": "1.86% (inactive)"}, {"smiles": "CN(c1nccc(=O)[nH]1)C1CCN(c2nc3ccccc3n2Cc2ccc(F)cc2)CC1", "activity change, negative = inhibition": "-1.09% (inactive)"}, {"smiles": "COc1cc2c(cc1-c1c(C)noc1C)ncc1[nH]c(=O)n(C(C)c3ccccn3)c12", "note": "(stereo not given)", "activity change, negative = inhibition": "4.94% (inactive)"}, {"smiles": "NC(=O)c1nc(Nc2ccccc2)sc1NC(=O)C1CCCCC1", "activity change, negative = inhibition": "15.8% (inactive)"}, {"smiles": "O=C(Nc1ncc(SCCN2CCCC2)s1)C1(c2ccc(S(=O)(=O)C3CC3)cc2)CC1C1CCCCC1", "note": "(stereo not given)", "activity change, negative = inhibition": "5.72% (inactive)"}, {"smiles": "COc1ccccc1OCCNCC(O)CCOc1cccc2[nH]c3ccccc3c12", "note": "(stereo not given)", "activity change, negative = inhibition": "17.2% (inactive)"}, {"smiles": "CC(C)(C)CC(C)(C)c1ccc(OCCOCC[N+](C)(C)Cc2ccccc2)cc1", "activity change, negative = inhibition": "10.4% (inactive)"}, {"smiles": "COc1ccc2nc(-c3cc(OC)c(OC)c(OC)c3)cc(C(=O)NCC(=O)Nc3ccc(C(C)=O)cc3)c2c1", "activity change, negative = inhibition": "-16% (inactive)"}, {"smiles": "C#CCNCc1cc2cc(OCc3ccccc3)ccc2[nH]1", "activity change, negative = inhibition": "1.73% (inactive)"}, {"smiles": "COc1ccc(C2=NC(c3ccc(Cl)cc3)C(c3ccc(Cl)cc3)N2C(=O)N2CCNC(=O)C2)c(OC(C)C)c1", "note": "(stereo not given)", "activity change, negative = inhibition": "0.32% (inactive)"}, {"smiles": "Cc1cn(-c2cc(NC(=O)c3ccc(C)c(Nc4nccc(-c5cnccn5)n4)c3)cc(C(F)(F)F)c2)cn1", "activity change, negative = inhibition": "-1.81% (inactive)"}, {"smiles": "COc1ccc(N(C(=O)Nc2c(C)cccc2C)c2cc(Nc3ccc(N4CCN(C)CC4)cc3)ncn2)c(OC)c1", "activity change, negative = inhibition": "-7.47% (inactive)"}, {"smiles": "CCOC(=O)Nc1nc2ccccc2[nH]1", "activity change, negative = inhibition": "2.25% (inactive)"}, {"smiles": "CCCSc1nc(N[C@@H]2C[C@H]2c2ccc(F)c(F)c2)c2nnn([C@@H]3C[C@H](OCCO)[C@@H](O)[C@H]3O)c2n1", "activity change, negative = inhibition": "-5.5% (inactive)"}, {"smiles": "CCc1ccccc1OC[C@@H](O)CN[C@H]1CCCc2ccccc21", "activity change, negative = inhibition": "7.81% (inactive)"}, {"smiles": "Fc1ccc(-n2cc(CCCCN3CCC4(CC3)OCc3ccccc34)c3ccccc32)cc1", "activity change, negative = inhibition": "30.7% (inactive)"}, {"smiles": "CCN(Cc1ccccc1)C(=O)Cn1c(=O)n(C)c2cnc(-c3ccccc3)nc21", "activity change, negative = inhibition": "9.24% (inactive)"}, {"smiles": "Cc1nc(Nc2cnn(C3CCNCC3)c2)nc2c1N(C)C(=O)c1cc3ccccc3cc1N2C", "activity change, negative = inhibition": "-2.52% (inactive)"}, {"smiles": "O=C(NC1Cc2ccccc2N(C[C@@H](O)CO)C1=O)c1cc2cc(Cl)sc2[nH]1", "note": "(stereo not given in full)", "activity change, negative = inhibition": "-4.8% (inactive)"}, {"smiles": "C=CC(=O)Nc1cccc(CN2C(=O)N(c3c(Cl)c(OC)cc(OC)c3Cl)Cc3cnc(NCCCCN(CC)CC)nc32)c1", "activity change, negative = inhibition": "12.3% (inactive)"}, {"smiles": "CC(=O)OC1C(=O)C2(C)C(O)CC3OCC3(OC(C)=O)C2C(OC(=O)c2ccccc2)C2(O)CC(OC(=O)C(O)C(NC(=O)c3ccccc3)c3ccccc3)C(C)=C1C2(C)C", "note": "(stereo not given)", "activity change, negative = inhibition": "3.48% (inactive)"}, {"smiles": "COc1ccc2cc1Oc1ccc(cc1)C[C@H]1c3c(cc4c(c3Oc3cc5c(cc3OC)CCN(C)[C@@H]5C2)OCO4)CCN1C", "activity change, negative = inhibition": "0.546% (inactive)"}, {"smiles": "CCc1cc2c(cc1CC)CC(NCC(O)c1ccc(O)c3[nH]c(=O)ccc13)C2", "note": "(stereo not given)", "activity change, negative = inhibition": "-8.47% (inactive)"}, {"smiles": "Cc1ccc(C(=O)N(CCCN)C(c2nc3cc(Cl)ccc3c(=O)n2Cc2ccccc2)C(C)C)cc1", "note": "(stereo not given)", "activity change, negative = inhibition": "2.58% (inactive)"}, {"smiles": "C=C[C@H]1CN2CC[C@H]1C[C@H]2[C@H](O)c1ccnc2ccc(OC)cc12", "activity change, negative = inhibition": "2.36% (inactive)"}, {"smiles": "CCC[C@H]1C[C@H](C(=O)N[C@@H]([C@@H]2O[C@@H](SC)[C@@H](O)[C@@H](O)[C@@H]2O)[C@H](C)Cl)N(C)C1", "activity change, negative = inhibition": "3.29% (inactive)"}, {"smiles": "CC(C)c1nc(CN(C)C(=O)N[C@H](C(=O)N[C@@H](Cc2ccccc2)C[C@H](O)[C@H](Cc2ccccc2)NC(=O)OCc2cncs2)C(C)C)cs1", "activity change, negative = inhibition": "21.4% (inactive)"}, {"smiles": "OC(CNCCc1c[nH]c2ccccc12)Cn1c2ccccc2c2ccccc21", "note": "(stereo not given)", "activity change, negative = inhibition": "7.96% (inactive)"}, {"smiles": "CNC1CN(c2ccc3c(=O)c(C(=O)O)cn(-c4nccs4)c3n2)CC1OC", "note": "(stereo not given)", "activity change, negative = inhibition": "2.97% [at 11.2 µM] (inactive)"}]}]}
